Screens as filed in PubChem.
A selection: hits, their analogues and other compounds. The true share with any hit is near 0.52%.
LMNA splice mod = changes lamin A minigene splicing in HeLa cells | AID 1487 | HeLa LMNA splicing GFP/RFP minigene ratio, 48 h | Potency, µM (highest dose often 46.1 µM), for inactives: at the highest dose ratio change, negative = inhibition, most hits filed as inhibitors | 0.01% of 200,000 active; active means well fitted inhibition curve with a large enough effect in the signal ratio, with a control signal flat, not every such curve was filed as active; inconclusive means small, poorly fitted or top-dose-only effect, or effect the other way, or a change in a side signal; the % refers to the signal ratio
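S3 HeLa cells stably expressing lamin A-EGFP splicing minigene plus DsRed2, 600 cells/well, 48 h compound exposure at 37C. Laser-scanning cytometry; analysed as GFP (500-530 nm)/RFP (575-640 nm) total intensity ratio; 0.5% DMSO vehicle.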
N370S GC mod = inhibits or activates N370S mutant glucocerebrosidase; 0.092% of 330,000 active; N370S GC spleen homogenate, 4MU-glucoside fluorescence; Potency, µM (top dose mostly 59.4 µM), for inactives: at the top dose activity change, negative = inhibition, actives largely listed as inhibitors; P04062;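 further: 0% = full enzyme activity and -100% = no enzyme basal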
GAA inhib = alpha-glucosidase (human) inhibition. 0.005% of 200,000 active. Potency, µM (highest dose often 76.9 µM), without a hit: at the top dose activity change, negative = inhibition, actives largely listed as inhibitors. AID 1466. P10253. purified human GAA, 4-MU-alpha-glucoside fluorescence;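 further: plate controls were uninhibited enzyme wells for no effect and no-enzyme background for full effect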
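AC50 values come from Hill fits of compound titrations (up to 77 uM) against 4 nM human enzyme. Substrate 4-methylumbelliferyl-alpha-D-pyranoside at 400 uM, pH 5.0 citrate buffer, 20 min room temperature; fluorescence Ex 365/Em 440 after alkaline stop.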
GAA glycogen = alters human alpha-glucosidase cleavage of glycogen | recombinant GAA, glycogen substrate, Amplex Red glucose oxidase fluorescence | Potency, µM (top dose mostly 76.4 µM), for inactives: at the highest dose activity change, negative = inhibition, usual class: inhibitors | 0.38% of 300,000 active | AID 2100;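 further: 0% = full enzyme reaction and -100% = no-enzyme basal signal; the screen sought inhibitors and activators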
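qHTS, 1536-well; enzyme 4 nM final; cpd up to 77 uM; substrate bovine liver glycogen 30 ug; 50 mM citrate/phosphate pH 5.0, 0.01% Tween-20; 37 C, 40 min; Amplex Red detection 45 min RT; Hill fit → AC50.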
aGlu spleen mod = inhibitors or activators of human alpha-glucosidase in spleen homogenate; P10253; human spleen homogenate, 4-MU-alpha-glucoside fluorescence; Potency, µM (highest dose often 79.9 µM), for inactives: at the highest dose activity change, negative = inhibition, most hits filed as inhibitors; 0.006% of 240,000 active; AID 2112;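 further: 0% = enzyme with vehicle and -100% = no enzyme basal signal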
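Enzyme source: human spleen homogenate, 1 ug/well. Buffer 50 mM citric acid/K phosphate pH 5.0, 0.01% Tween-20. 4-MU-alpha-glucoside 1 mM; 37 C x 40 min; NaOH/glycine stop; fluorescence.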
KinaseGlo FLuc = blocks Kinase-Glo luciferase, a counter-screen artifact | Kinase-Glo luciferase, ATP luminescence, 8 min | Potency, µM (top dose mostly 38.3 µM), for the others: at the highest dose activity change, negative = inhibition, actives largely listed as inhibitors | 0.28% of 200,000 active; further: nearly all actives have a fitted effect of over 60% in size
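Substrate mix (final 50 mM imidazole pH 7.2, 50 mM KCl, 7 mM MgCl2, 10 uM ATP, 0.01% Tween 20, 0.05% BSA) plus pin-tool compound, then Kinase-Glo detection mix; 8 min ambient, luminescence read.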
An asterisk follows results filed as active; ? = inconclusive; . = not tested or not shown; [ ] = remark or other dose. Unless noted, the call rests on the fitted dose curve; in most records, active means well fitted curve in the direction sought with a large enough effect; inconclusive means small, poorly fitted or top-dose-only effect, or another doubt; inactive means no such curve, though single readings can be large; an effect the other way counts as inactive or inconclusive. Unless noted, on the % scale 0 is the no-effect control and ±100 the full control effect; potency means the concentration at half of the fitted maximal effect.

SMILES	LMNA splice mod	N370S GC mod	GAA inhib	GAA glycogen	aGlu spleen mod	KinaseGlo FLuc
CCOc1ccc(C(=O)Nc2cc(C)ccn2)cc1	.	-2%	2%	0%	5%	13µM*
O=[N+]([O-])c1cc(-c2nc(-c3ccncc3)no2)ccc1NCc1ccccc1	.	.	.	0%[76.3 µM]	.	.
Cc1ccc(OCCn2cc(C(=S)N3CCCC3)c3ccccc32)cc1C	?	13%	1%	-3%	-19%	0%
Cc1ccc2nc(CSc3nnc(NC(=O)COc4ccccc4)s3)cc(=O)n2c1	-2%[46 µM]	.	.	.	.	.
CC1=C(C(=O)Nc2cccnc2)C(c2ccc(C)cc2)n2nc(SCc3ccccc3F)nc2N1 (stereo unspecified)	.	.	.	-10%[76.3 µM]	.	.
N=C1C=CC(=C(c2ccc(N)cc2)c2ccc(N)cc2)C=C1	.	3.5µM*	.	.	8%	?
Oc1ccc(Br)cc1-c1nc2cnccn2c1NC1CCCCC1	-3%	7%	-23%	?	-2%	-3%
O=C(c1ccccc1)[C@H](Nc1ccc2ccccc2c1)c1ccccc1	.	.	.	.	.	-1%[7.66 µM]
Cc1nc2ccccc2c2nc3ccccc3n12	?	3%	1%	-3%	-11%	2%
Cc1ccc(O)c(-c2cc3ccccc3[nH]2)c1	?	19%	?	32µM*	6%	0%
Cc1ccc2c(c1)C(c1ccc(F)cc1)N(C(=O)c1cccc(C(F)(F)F)c1)CC(=O)N2 (stereo unspecified)	.	.	.	6%[76.3 µM]	.	.
COc1cc(CN2CCN(c3cccc(C)c3C)CC2)cc(OC)c1O	-4%	-3%	-9%	28µM*	-16%	-11%
CCN1c2ccccc2NC2C1C(C(C)=O)C(=O)N2c1ccc(Cl)cc1 (stereo unspecified)	?	-7%	-4%	25µM*	-21%	-2%
C[C@H]1[C@H](C)OC(=O)C[C@H](O)C[C@H](O)C[C@H](O)CC[C@H](O)[C@H](O)CC(=O)C[C@H](O)[C@H](C(=O)O)[C@H](O)C[C@H](O[C@@H]2O[C@@H](C)[C@H](O)[C@@H](N)[C@@H]2O)C=CC=CC=CC=CCCC=CC=C[C@@](C)(O)[C@H]1O	.	.	.	.	.	0%[7.66 µM]
CNC(=S)Nc1ccc(Nc2ccccc2)cc1	5%	0%	7%	25µM*	-2%	-2%
C/C=C(/C)C(=O)OC1C(OC(C)=O)[C@@]2(CO)C(O)C[C@@]3(C)C(=CCC4[C@@]5(C)CCC(OC6OC(C(=O)O)[C@@H](O[C@@H]7OC(CO)C(O)C(O)C7O)C(O)[C@H]6O[C@@H]6OC(CO)C(O)C(O)C6O)[C@](C)(CO)C5CC[C@@]43C)C2CC1(C)C (stereo partly specified)	.	16µM*	.	.	-2%	0%
c1ccc(CCNc2nc(-c3ccncc3)nc3ccccc23)cc1	.	14µM*	.	-3%	0%	.
Cc1ccc(O)c(Sc2cc(C)ccc2O)c1	?	0%	-10%	28µM*	-4%	-3%
C/C(=C\C(=O)c1ccccc1)Nc1ccc2c(c1)OCO2	-18%	-10%	4%	16µM*	4%	-3%
Cc1cc(/C=C2/C(=O)NN(c3ccccc3)C2=O)c(C)n1-c1ccc(O)cc1	3%	8.9µM*	-4%	9%	-8%	-11%
Cc1ccc2nc(-c3ccc(SCC(=O)N4CCc5ccccc54)nc3)[nH]c2c1	-25%	3.2µM*	4%	-6%	-3%	-11%
Oc1ccccc1/C=N/N1CCCCC1	0%[46 µM]	-2%	0%	-10%	-2%	-5%
COc1ccc(-c2noc(-c3ccc(NCc4ccc(C)cc4)c([N+](=O)[O-])c3)n2)cc1OC	.	.	.	13%[76.3 µM]	.	.
COc1cc2c(cc1OC)C1O[C@](c3ccsc3)(C2)Oc2cc(-c3ccccc3)oc(=O)c21	.	4%[12.8 µM]	.	12%[15.3 µM]	.	.
CCOC(C)(C)C	.	2%	.	.	-3%	.
Cc1ccc(S(=O)(=O)NCCc2csc3nc(-c4ccccc4C)nn23)cc1	17%[46 µM]	.	.	.	.	.
CC(=O)N1CCN(S(=O)(=O)c2ccc3c(c2)CC(=O)N3)CC1	.	.	.	12µM*	.	.
OCCNc1nc(Nc2ccccc2)nc2ccccc12	-6%	6%	-6%	1%	-1%	0%
O=C(O)c1cc(NCc2c(F)cccc2Cl)ccc1N1CCOCC1	?	24%	3%	7.1µM*	-7%	-1%
